# Experimental data: PubChem BioAssay
# Test: MM1S cell viability effects, profiling panel, calcein-AM fluorescence, 48 h, basal (AID 1165);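 note: viability of MM1S multiple myeloma cells under basal unstimulated conditions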
# Conditions: higher = more signal
# Note: test concentration not given here.
row,SMILES,z-score
1,COc1cc(NN2C(C(O)C3CCCCC3)C=CC3C(=O)N(c4ccccc4)C(=O)C32)cc(OC)c1OC (stereo unspecified),-0.434
2,O=C(NCC(O)CO)[C@@]1(CCS(=O)(=O)c2ccccc2)COC(c2ccc(OCCCO)cc2)=N1 (stereo partly specified),-1.29
3,NCCCCCNC(=O)[C@@H]1C[C@@H]2C(=O)N3CCC[C@H]3C(=O)N2[C@@H]1c1ccc(O)cc1,-0.42
4,CCCNC(=O)[C@@]1(Sc2ccc(C)cc2)CC(=O)N(C2CCCCC2)[C@@H]1c1ccc(CO)cc1I,-2.15
5,COC(=O)C1=CC(CCCO)=CC(C)N(Cc2cccc(OC(F)(F)F)c2)C=C1C(=O)OC (stereo unspecified),0.403
6,C=CCC(OC(C)=O)[C@@H]1[C@@H](N(Cc2ccc(-c3ccccc3)cc2)C(=O)c2ccc(C)cc2)c2cc(OCCCO)ccc2N1C(=O)Cc1ccc2ccccc2c1 (stereo partly specified),0.697
7,CCCCCCCCCCC(O)C1C=CC2C(=O)N(c3ccccc3)C(=O)C2N1Nc1ccccc1F (stereo unspecified),-0.598
8,CCOC(=O)C[C@H]1[C@H](OC(=O)c2ccc(-c3ccccc3)cc2)[C@@H](NC(=O)Cc2ccc(OC)cc2)c2cc(OCCCO)ccc2N1C(=O)Cc1ccc(OC)cc1,0.191
9,Cc1ccccc1C(O)C1C=CC2C(=O)NC(=O)C2N1Nc1ccc(Cl)cc1Cl (stereo unspecified),-2.93
10,COCCOC(=O)N1C(=O)[C@@]2(c3cc(C#CCC(C(=O)OC)C(=O)OC)ccc31)[C@H](c1ccc(OCCO)cc1)N1[C@H](c3ccccc3)[C@H](c3ccccc3)OC(=O)[C@H]1[C@@H]2C(=O)Nc1nc2ccccc2s1,-0.518
11,O=C1C[C@@](C(=O)NCC(F)(F)F)(c2ccc([N+](=O)[O-])cc2)[C@@H](c2ccc(CO)cc2)N1CC12CC3CC(CC(C3)C1)C2,-2.72
12,CCOC(=O)C[C@H]1[C@H](OC(=O)c2ccccc2-c2ccccc2)[C@@H](NC(=O)c2ccc3ccccc3n2)c2cc(OCCCO)ccc2N1C(=O)c1ccccc1,-0.295
13,COCCOC(=O)N1C(=O)[C@@]2(c3cc(C#CCNC(N)=O)ccc31)[C@H](c1ccc(O)cc1)N1[C@H](c3ccccc3)[C@H](c3ccccc3)OC(=O)[C@H]1[C@@H]2C(=O)N1CCN(c2ncccn2)CC1,-0.0396
14,C=CC[C@H](OC(=O)Nc1ccc(SC)cc1)c1ccc(OCCO)cc1,-0.75
15,C[C@]1(C(=O)O)c2ccccc2C(=O)N(Cc2ccc(OC(F)(F)F)cc2)[C@H]1c1ccc(CO)cc1,-0.24
16,CN(C)CCCCCCNC(=O)[C@@H]1C[C@@H]2C(=O)N[C@@H](CCCCN)C(=O)N2[C@@H]1c1ccc(O)cc1,0.56
17,CC(C)C(=C=CC[C@@H](O)c1cccc(OCCO)c1)C[C@@H](O)c1ccccn1,-0.0369
18,CCOC(=O)C1=CC[C@@H](c2ccccc2)N(S(=O)(=O)c2ccc(C)cc2)[C@H]1c1cccc(OC)c1,-0.247
19,CC(C)=CCCC(C)=CC(O)C1C=CC2C(=O)N(c3ccccc3)C(=O)C2N1Nc1ccccc1F (stereo unspecified),0.381
20,C=CCC(OC(C)=O)[C@@H]1[C@@H](N(Cc2ccc(-c3cccc(C(F)(F)F)c3)o2)C(=O)Cc2ccc(OC)cc2)c2cc(OCCCO)ccc2N1C(=O)Cc1ccc2ccccc2c1 (stereo partly specified),-0.499
21,NC(=O)NCC#Cc1ccc2c(c1)[C@]1(C(=O)N2)[C@H](C(=O)N2CCN(c3ncccn3)CC2)[C@H]2C(=O)O[C@H](c3ccccc3)[C@H](c3ccccc3)N2[C@@H]1c1ccc(OCCO)cc1,-0.444
22,COCCOC(=O)N1C(=O)[C@@]2(c3cc(C#CC4=CCCCC4)ccc31)[C@H](c1ccc(O)cc1)N1[C@H](c3ccccc3)[C@H](c3ccccc3)OC(=O)[C@H]1[C@@H]2C(=O)NC[C@H](O)c1ccccc1,-1.3
23,COCC(=C=CC[C@@H](O)c1cccc(OCCO)c1)CCO,0.55
24,Cc1ccc(S[C@]2(C(=O)NC(C)C)CC(=O)N(C(C)C)[C@@H]2c2ccc(CO)cc2I)cc1,-2.39
25,O=C1O[C@H](c2ccccc2)[C@H](c2ccccc2)N2[C@H]1[C@@H](C(=O)N1CCCCCCC1)[C@]1(C(=O)Nc3ccc(C#CC4(O)CCCCCC4)cc31)[C@H]2c1ccc(O)cc1,-0.845

# Test: basal RPMI8226 viability, no added stimulus, profiling panel, cell-based, calcein-AM fluorescence, 48 h, PK04 Diversity Set (AID 1166);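 note: cells grown under basal conditions without added stimulus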
# Conditions: RPMI8226 myeloma viability, higher = more signal
row,SMILES,z-score
1,COCC(=C=CC[C@H](O)c1cccc(OCCO)c1)C[C@H](O)COCc1ccccc1,-0.557
2,C=CCOC(=O)[C@H]1[C@@H]2C(=O)O[C@@H](c3ccccc3)[C@@H](c3ccccc3)N2[C@@H](c2ccc(OCCOC(=O)[C@H]3C[C@H]4C(=O)N[C@@H](CCCCNC(C)=O)C(=O)N4[C@H]3c3cccc(OCCO)c3)cc2)[C@]12C(=O)Nc1ccc(I)cc12,-0.665
3,Cc1c(NC(=O)/C(C#N)=C/c2ccccc2Cl)c(=O)n(-c2ccccc2)n1C,1.52
4,C=C(C(=O)CC[C@@H](OC(=O)c1ccccc1-c1ccccc1C(=O)O)c1ccccc1OCCO)C(C)C,-1.92
5,COc1ccc([Si](C)(C)[C@@H]2[C@@H](CC(=O)N3Cc4ccccc4C[C@H]3CO)O[C@]3(C(=O)N(Cc4ccc(N5CCC5=O)cc4)c4ccccc43)[C@H]2C)cc1,-1.76
6,C=C[C@@H](OC)[C@H](OC(=O)Nc1ccc(OC)cc1)c1ccc(OC)c(O)c1,1.05
7,CCOC(=O)C1=CCC(c2ccco2)N(S(=O)(=O)c2ccc(C)cc2)C1 (stereo unspecified),-1.64
8,C=CCNC(=O)[C@H]1[C@@H]2C(=O)O[C@@H](c3ccccc3)[C@@H](c3ccccc3)N2[C@@H](c2ccc(OCCO)cc2)[C@]12C(=O)N(C(=O)OCCOC)c1ccc(C#Cc3ccc(OC)cc3)cc12,-1.2
9,CN1C=C(C(=O)OCCS(C)(=O)=O)C(C(=O)OCCS(C)(=O)=O)=CC(c2ccc(CO)cc2)=CC1c1cccs1 (stereo unspecified),-1.1
10,COC(=O)C1N=C(c2ccc(OCCCO)cc2)N(c2ccccc2)O1 (stereo unspecified),0.5
11,CC(C)N1CC=CC23O[C@@H]4/C=C\CCCOC(=O)C4[C@H]2C(=O)N(CCCCCCO)[C@@H]3C1=O (stereo partly specified),0.0006
12,COc1cc(NN2C(C(O)C3CCCCC3)C=CC3C(=O)N(c4ccccc4)C(=O)C32)cc(OC)c1OC (stereo unspecified),-1.8
13,O=C(NCC(O)CO)[C@@]1(CCS(=O)(=O)c2ccccc2)COC(c2ccc(OCCCO)cc2)=N1 (stereo partly specified),-0.187
14,NCCCCCNC(=O)[C@@H]1C[C@@H]2C(=O)N3CCC[C@H]3C(=O)N2[C@@H]1c1ccc(O)cc1,0.209
15,CCCNC(=O)[C@@]1(Sc2ccc(C)cc2)CC(=O)N(C2CCCCC2)[C@@H]1c1ccc(CO)cc1I,-2.58
16,COC(=O)C1=CC(CCCO)=CC(C)N(Cc2cccc(OC(F)(F)F)c2)C=C1C(=O)OC (stereo unspecified),0.286
17,C=CCC(OC(C)=O)[C@@H]1[C@@H](N(Cc2ccc(-c3ccccc3)cc2)C(=O)c2ccc(C)cc2)c2cc(OCCCO)ccc2N1C(=O)Cc1ccc2ccccc2c1 (stereo partly specified),0.922
18,CCCCCCCCCCC(O)C1C=CC2C(=O)N(c3ccccc3)C(=O)C2N1Nc1ccccc1F (stereo unspecified),-0.105

row,SMILES,z-score
1,CCOC(=O)C[C@H]1[C@H](OC(=O)c2ccc(-c3ccccc3)cc2)[C@@H](NC(=O)Cc2ccc(OC)cc2)c2cc(OCCCO)ccc2N1C(=O)Cc1ccc(OC)cc1,-0.102
2,Cc1ccccc1C(O)C1C=CC2C(=O)NC(=O)C2N1Nc1ccc(Cl)cc1Cl (stereo unspecified),-1.58
3,COCCOC(=O)N1C(=O)[C@@]2(c3cc(C#CCC(C(=O)OC)C(=O)OC)ccc31)[C@H](c1ccc(OCCO)cc1)N1[C@H](c3ccccc3)[C@H](c3ccccc3)OC(=O)[C@H]1[C@@H]2C(=O)Nc1nc2ccccc2s1,-0.312
4,O=C1C[C@@](C(=O)NCC(F)(F)F)(c2ccc([N+](=O)[O-])cc2)[C@@H](c2ccc(CO)cc2)N1CC12CC3CC(CC(C3)C1)C2,-4.39
5,CCOC(=O)C[C@H]1[C@H](OC(=O)c2ccccc2-c2ccccc2)[C@@H](NC(=O)c2ccc3ccccc3n2)c2cc(OCCCO)ccc2N1C(=O)c1ccccc1,-0.0468
6,COCCOC(=O)N1C(=O)[C@@]2(c3cc(C#CCNC(N)=O)ccc31)[C@H](c1ccc(O)cc1)N1[C@H](c3ccccc3)[C@H](c3ccccc3)OC(=O)[C@H]1[C@@H]2C(=O)N1CCN(c2ncccn2)CC1,-1.05
7,C=CC[C@H](OC(=O)Nc1ccc(SC)cc1)c1ccc(OCCO)cc1,0.329
8,C[C@]1(C(=O)O)c2ccccc2C(=O)N(Cc2ccc(OC(F)(F)F)cc2)[C@H]1c1ccc(CO)cc1,-1.48
9,CN(C)CCCCCCNC(=O)[C@@H]1C[C@@H]2C(=O)N[C@@H](CCCCN)C(=O)N2[C@@H]1c1ccc(O)cc1,-0.345
10,CC(C)C(=C=CC[C@@H](O)c1cccc(OCCO)c1)C[C@@H](O)c1ccccn1,0.128
11,CCOC(=O)C1=CC[C@@H](c2ccccc2)N(S(=O)(=O)c2ccc(C)cc2)[C@H]1c1cccc(OC)c1,-0.907
12,CC(C)=CCCC(C)=CC(O)C1C=CC2C(=O)N(c3ccccc3)C(=O)C2N1Nc1ccccc1F (stereo unspecified),-0.93
13,C=CCC(OC(C)=O)[C@@H]1[C@@H](N(Cc2ccc(-c3cccc(C(F)(F)F)c3)o2)C(=O)Cc2ccc(OC)cc2)c2cc(OCCCO)ccc2N1C(=O)Cc1ccc2ccccc2c1 (stereo partly specified),-1.14
14,NC(=O)NCC#Cc1ccc2c(c1)[C@]1(C(=O)N2)[C@H](C(=O)N2CCN(c3ncccn3)CC2)[C@H]2C(=O)O[C@H](c3ccccc3)[C@H](c3ccccc3)N2[C@@H]1c1ccc(OCCO)cc1,0.86
15,COCCOC(=O)N1C(=O)[C@@]2(c3cc(C#CC4=CCCCC4)ccc31)[C@H](c1ccc(O)cc1)N1[C@H](c3ccccc3)[C@H](c3ccccc3)OC(=O)[C@H]1[C@@H]2C(=O)NC[C@H](O)c1ccccc1,-3.84
16,COCC(=C=CC[C@@H](O)c1cccc(OCCO)c1)CCO,-0.0681
17,Cc1ccc(S[C@]2(C(=O)NC(C)C)CC(=O)N(C(C)C)[C@@H]2c2ccc(CO)cc2I)cc1,-1.38
18,O=C1O[C@H](c2ccccc2)[C@H](c2ccccc2)N2[C@H]1[C@@H](C(=O)N1CCCCCCC1)[C@]1(C(=O)Nc3ccc(C#CC4(O)CCCCCC4)cc31)[C@H]2c1ccc(O)cc1,-1.59
